Assay results from PubChem BioAssay AID1159580 (chemical genetic matrix, 2015).
“And” between values parts separate entries of the source, which are not always exact repeats. Identical values can stand only once. In all, about 5,500 compounds went through this assay and about 2,000 (36%) were called active. About 18% were inconclusive and are not listed. Cut-off read from the data, not from the text of the source: active = normalized growth mostly below about 0.91 (no sharp cut-off); inconclusive = no clear call, values can overlap the other calls; inactive = mostly above about 0.92. The list shows a part of the results.

Experiment: chemical genetic growth profiling, strain panel (AID 1159580);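 note: tested at 20 µM; growth read once vehicle control cultures reached saturation at 30 °C; 1 = growth at the plate median or of vehicle wells; lower values mean less growth of the strain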
Conditions: S. cerevisiae deletion strains, growth OD

Measured: normalized growth

CC[C@H](CCC(C)[C@H]1CCC2C3CCC4C[C@@H](O)CC[C@]4(C)C3CC[C@@]21C)C(C)C (stereo partly drawn)
inactive: locus YAL013W, strain DEP1, hits give low values 1.01 | locus YAL021C, strain ccr4, hits give low values 0.968 | locus YAL026C, strain drs2, hits give low values 0.955 | locus YAL030W, strain snc1, hits give low values 0.985 | locus YBL061C, strain skt5, hits give low values 0.988 | locus YBR009C, strain hhf1, hits give low values 0.983 | locus YBR021W, strain FUR4, hits give low values 0.993 | locus YBR023C, strain chs3, hits give low values 0.988 | locus YBR171W, strain sec66, hits give low values 0.976 | locus YBR229C, strain ROT2, hits give low values 0.999 | locus YBR231C, strain swc5, hits give low values 1.01 | locus YBR279W, strain paf1, hits give low values 0.983 | locus YCL011C, strain gbp2, hits give low values 0.986 | locus YCL016C, strain dcc1, hits give low values 0.992 | locus YCL029C, strain bik1, hits give low values 1.03 | locus YCL061C, strain MRC1, hits give low values 0.99 | locus YCL069W, strain vba3, hits give low values 0.971 | locus YCR088W, strain abp1, hits give low values 0.988 | locus YDL005C, strain med2, hits give low values 0.975 | locus YDL035C, strain GPR1, hits give low values 1.01 | locus YDL040C, strain nat1, hits give low values 0.991 | locus YDL074C, strain BRE1, hits give low values 1 | locus YDL101C, strain DUN1, hits give low values 1.01 | locus YDL185W, strain tfp1, hits give low values 1.02 | locus YDL192W, strain arf1, hits give low values 1.02 | locus YDR001C, strain nth1, hits give low values 0.984 | locus YDR069C, strain doa4, hits give low values 0.977 | locus YDR101C, strain arx1, hits give low values 1.01 | locus YDR137W, strain rgp1, hits give low values 0.973 | locus YDR159W, strain sac3, hits give low values 0.975 | locus YDR162C, strain NBP2, hits give low values 1.02 | locus YDR195W, strain ref2 0.946 | locus YDR297W, strain sur2, hits give low values 0.993 | locus YDR318W, strain mcm21, hits give low values 1.01 | locus YDR334W, strain swr1, hits give low values 0.972 | locus YDR335W, strain msn5, hits give low values 0.984 | locus YDR388W, hits give low values 1.01 | locus YDR392W, strain spt3, hits give low values 0.932 | locus YDR502C, strain sam2, hits give low values 1.01 | locus YEL003W, strain gim4, hits give low values 0.991 | locus YEL037C, strain rad23, hits give low values 0.948 | locus YEL061C, strain CIN8 (second series), hits give low values 0.975 | locus YEL061C, strain CIN8, hits give low values 1.01 | locus YER015W, strain faa2, hits give low values 0.995 | locus YER016W, strain bim1, hits give low values 0.992 | locus YER110C, hits give low values 1.01 | locus YER111C, strain swi4, hits give low values 0.992 | locus YER155C, strain BEM2 (second series), hits give low values 0.987 | locus YER155C, strain BEM2, hits give low values 1.01 | locus YER167W, strain BCK2, hits give low values 1 | locus YFR010W, strain ubp6, hits give low values 0.964 | locus YGL078C, strain dbp3, hits give low values 1.02 | locus YGL086W, strain mad1, hits give low values 0.997 | locus YGL167C, strain pmr1, hits give low values 0.999 | locus YGL173C, strain kem1, hits give low values 0.999 | locus YGL227W, strain vid30, hits give low values 0.992 | locus YGL240W, strain doc1, hits give low values 0.988 | locus YGL248W, strain PDE1, hits give low values 1.01 | locus YGL253W, strain hxk2, hits give low values 0.997 | locus YGR135W, strain pre9, hits give low values 1.01 | locus YGR252W, strain gcn5, hits give low values 0.998 | locus YHR013C, strain ard1, hits give low values 0.968 | locus YHR027C, strain rpn1, hits give low values 0.982 | locus YHR030C, strain SLT2, hits give low values 1.01 and 1.06 | locus YHR079C, strain IRE1 (second series), hits give low values 1.01 | locus YHR079C, strain IRE1, hits give low values 1.03 | locus YHR094C, strain hxt1, hits give low values 1.01 | locus YHR129C, strain ARP1, hits give low values 1.01 | locus YHR142W, strain chs7, hits give low values 1.01 | locus YHR200W, strain rpn10, hits give low values 1.01 | locus YIL066C, strain RNR3, hits give low values 1.01 | locus YIL073C, strain SPO22, hits give low values 1.03 | locus YIL125W, strain kgd1, hits give low values 1.01 | locus YIR030C, strain dcg1, hits give low values 1 | locus YJL092W, strain hpr5, hits give low values 0.982 | locus YJL095W, strain BCK1 (second series), hits give low values 1 | locus YJL095W, strain BCK1, hits give low values 0.997 and 0.966 | locus YJL115W, strain asf1, hits give low values 0.982 | locus YJL129C, strain trk1, hits give low values 0.985 | locus YJL134W, strain LCB3, hits give low values 1 | locus YJL154C, strain vps35, hits give low values 0.978 | locus YJL164C, strain tpk1, hits give low values 0.997 | locus YJL166W, strain qcr8, hits give low values 1.06 | locus YJL168C, strain set2, hits give low values 1 | locus YJL187C, strain SWE1 (second series), hits give low values 1 | locus YJL187C, strain SWE1, hits give low values 0.981 | locus YJR043C, strain POL32, hits give low values 1.03 | locus YJR066W, strain TOR1, hits give low values 0.991
